Source: PubChem BioAssay
ALDH1A1 block: blocks purified human ALDH1A1 activity | Purified ALDH1A1, NADH fluorescence, propionaldehyde substrate | Potency, µM (series often up to 75.3 µM), most hits filed as inhibitors | 220,000 tested, 7.3% active | AID 1030
Target sequence (P00352 whole entry, looked up): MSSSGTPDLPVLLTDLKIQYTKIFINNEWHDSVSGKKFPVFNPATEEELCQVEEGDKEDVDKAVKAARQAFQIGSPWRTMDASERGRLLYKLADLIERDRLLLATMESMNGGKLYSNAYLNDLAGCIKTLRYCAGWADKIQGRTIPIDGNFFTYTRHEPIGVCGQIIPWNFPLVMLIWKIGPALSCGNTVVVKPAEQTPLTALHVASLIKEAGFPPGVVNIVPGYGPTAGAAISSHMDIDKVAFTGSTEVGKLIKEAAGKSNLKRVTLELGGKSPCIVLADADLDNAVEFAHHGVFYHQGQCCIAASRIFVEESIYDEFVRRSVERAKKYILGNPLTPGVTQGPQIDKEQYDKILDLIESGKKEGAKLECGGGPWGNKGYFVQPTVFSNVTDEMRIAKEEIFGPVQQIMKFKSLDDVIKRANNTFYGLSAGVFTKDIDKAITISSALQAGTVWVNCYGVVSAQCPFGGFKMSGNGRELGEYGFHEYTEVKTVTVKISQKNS
HPGD inh: HPGD (human) dehydrogenase inhibition; Potency, µM, usual class: inhibitors; purified HPGD, NADH fluorescence kinetic, PGE2 substrate; 150,000 tested, 4.3% active
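20 nM HPGD preincubated 15 min at room temperature with compound in 50 mM Tris-HCl pH 8, 0.01% Tween 20. Started with 1 mM NAD+ and 30 uM prostaglandin E2; NADH fluorescence (360/450 nm) read 5 times over 30-s intervals, last minus first.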
Lamin A splicing: LMNA splicing modulation; 200,000 tested, 0.01% active; Potency, µM (doses to about 46.1 µM), actives largely listed as inhibitors; HeLa LMNA splicing GFP/RFP minigene ratio, 48 h; AID 1487; active = well fitted inhibition curve with a large enough effect in the signal ratio, with a control signal flat, not every such curve was filed as active; inconclusive = small, poorly fitted or top-dose-only effect, or effect the other way, or a change in a side signal; the % refers to the signal ratio
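S3 HeLa cells stably expressing lamin A-EGFP splicing minigene plus DsRed2, 600 cells/well, 48 h compound exposure at 37C. Laser-scanning cytometry; analysed as GFP (500-530 nm)/RFP (575-640 nm) total intensity ratio; 0.5% DMSO vehicle.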
PNC assembly inh: inhibitors of perinucleolar compartment assembly; PC3M PTB-GFP, PNC prevalence imaging, 16 h; stronger effect = lower value; activity change (PNC), negative = inhibition, % at 10 µM; 140,000 tested, 3.1% active;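 active = readout at or below -70, meaning at least 70% loss of cells showing the perinucleolar compartment, a nuclear body marking cancer cells; inconclusive = readout between -30 and a set limit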
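Read-out is percentage of cells bearing a perinucleolar compartment, from automated 20x imaging of fixed, Hoechst-stained PC3M PTB-GFP cells. Cells were seeded 4 h, then exposed 16 h to compound (23 nl of library stock) in duplicate plates.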
KinaseGlo FLuc: blocks Kinase-Glo luciferase, a counter-screen artifact; Q27757; Kinase-Glo luciferase, ATP luminescence, 8 min; Potency, µM (titrated, usually from 38.3 µM), most hits filed as inhibitors; 200,000 tested, 0.28% active; AID 1379; active = well fitted inhibition curve with a large enough effect; inconclusive = small, poorly fitted or top-dose-only effect; note: nearly all actives have a fitted effect of over 60% in size
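Compound is pinned into ATP-containing buffer (10 uM ATP, imidazole pH 7.2, 7 mM MgCl2). Kinase-Glo luciferase reagent is then added. Light output is recorded following an 8-min room-temperature incubation.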
HPGD inh conf: human HPGD enzyme inhibition, confirmation. shares compounds with HPGD inh. recombinant HPGD, NADH fluorescence, PGE2 substrate. Potency, µM (titrated, usually from 57.1 µM), actives largely listed as inhibitors. 90 tested, 90% active; calls by dose curve
Hits are given with their value; - = inactive; ? = inconclusive; . = no result shown; [ ] = dose if it differs, or a comment. Sampled rows, rich in hits. Any-hit rate of the full collection: about 10%. Unless noted, calls come from the whole dose curve; as a rule, active = well fitted inhibition curve with a large enough effect (not every such curve was filed as active); inconclusive = small, poorly fitted or top-dose-only effect, or another doubt; inactive = no such curve, though single readings can be large or run the other way.

SMILES | ALDH1A1 block | HPGD inh | Lamin A splicing | PNC assembly inh | KinaseGlo FLuc | others
COC(=O)CN1C(=O)C2(C(C#N)=C(N)Oc3cc(C)oc(=O)c32)c2ccccc21 (centres undefined) | 6.31µM | - | - | - | -
O=C(CSc1nnnn1-c1cccc2ccccc12)Nc1ccc(N2CCOCC2)c(Cl)c1 | 1.8µM | - | - | - | -
Cc1nc2cc(C(=O)OCC(=O)Nc3ccc(C#N)cc3)ccc2n1-c1ccccc1 | - | ? | - | ? | -
CC(C)=CCC[C@](C)(O[C@@H]1O[C@H](CO)[C@@H](O)[C@H](O)[C@H]1O)[C@H]1CC[C@]2(C)[C@@H]1[C@H](O)C[C@@H]1[C@@]3(C)CC[C@H](O[C@@H]4O[C@H](CO)[C@@H](O)[C@H](O)[C@H]4O[C@@H]4O[C@H](CO)[C@@H](O)[C@H](O)[C@H]4O)C(C)(C)[C@@H]3[C@@H](O)C[C@]12C | - | - | . | . | -
Cc1nc(NCCN2CCOCC2)c2nnn(Cc3ccccc3Cl)c2n1 | 15.8µM | - | - | - | -
CC1CCc2nn(CC(=O)NCCCN3CCOCC3)cc2C1 (centres undefined) | - | - | - | - | -
COC(=O)CSc1nc2nc(C)c(Br)cc2[nH]1 | - | - | - | - | - | HPGD inh conf=?
CC(=O)N(Cc1cc2ccc(C)c(C)c2n2nnnc12)C1CCCC1 | ? | - | ? | - | -
CC(=O)c1c(N2CCOCC2)nc(=O)n(-c2ccccc2)c1C | - | - | - | -80.4 | -
COc1ccc(NC(=O)CCCC(=O)O)cc1Cl | - | . | - | . | -
O=C(/C=C/c1cccc(Cl)c1)NCCc1ccccc1 | ? | 8.9µM | - | - | -
CC1CCC2C(=O)N3C(CCC(C)[C@H]3c3ccccc3Br)C(=O)N2C1c1ccccc1Br (some centres undefined) | -[13.5 µM] | . | . | . | .
COc1ccccc1C(=O)Nc1c(C(=O)N2CCN(c3ccccc3F)CC2)oc2ccccc12 | . | . | - | . | .
CC1CCCN(S(=O)(=O)c2ccc(NC(=O)CN3CCN(C)CC3)cc2)C1 (centres undefined) | ? | - | - | - | -
O=C(c1ccc2c(c1)OCCO2)N1CCCCC1 | - | 0.126µM | - | - | - | HPGD inh conf=0.224µM
O=C(CCCc1nc2ccccc2s1)NCc1ccc(F)cc1 | ? | 25µM | - | ? | -
CC(C)(C)c1ccc(S(=O)(=O)N(CCCN2CCOCC2)Cc2cccs2)cc1 | - | 25µM | ? | ? | -
CC1=NOC(=O)/C1=C\c1ccc(-c2cc(Cl)ccc2Cl)o1 | 3.55µM | 1.41µM | - | - | - | HPGD inh conf=0.447µM
COc1ccc(CN(C(=O)/C=C/c2ccco2)C2CCS(=O)(=O)C2)cc1 (centres undefined) | 14µM | . | . | . | .
Cc1nn(-c2ccc(C(=O)O)cc2)c(C)c1Oc1ccccc1O | - | 14µM | - | - | -
C=CCn1c(SCc2nc3ccccc3[nH]2)nnc1-c1ccccn1 | 6.3µM | - | - | - | -
O=C(Cn1cnc2c(nnn2Cc2ccccc2)c1=O)c1ccc(Cl)cc1 | - | - | - | - | -
CCn1c(SCc2cccc(F)c2)nc2c(c1=O)SCC2 | 14.1µM | . | . | . | -
COc1ccc(CONc2ncnc3nonc23)cc1[N+](=O)[O-] | 14.1µM | . | . | . | -
COc1ccc(C)cc1S(=O)(=O)Nc1cccc(-c2ccc(N3CCCC3)nn2)c1 | . | . | - | . | .
SMILES | ALDH1A1 block | HPGD inh | Lamin A splicing | PNC assembly inh | KinaseGlo FLuc | others
C=C(C)C1CC=C(C)/C(=N/NC(=S)Nc2ccccc2)C1 (centres undefined) | 35µM | - | ? | - | -
CC1=NOC(=O)/C1=C/c1ccc(-c2ccc(Cl)cc2)o1 | 3.98µM | 1.12µM | ? | - | - | HPGD inh conf=1.12µM
CC1CCCN(C(=O)CN2CCN(C(=O)c3ccco3)CC2)C1 (centres undefined) | 22.4µM | - | - | ? | -
COC(=O)/C=C1\S/C(=N/N=C/c2ccccc2)NC1=O | - | 25µM | - | - | -
CC[C@@H]1C(c2ccc(F)cc2)=NN(c2ccc(Br)cc2)[C@H]1C(=O)N1CCOC1=O | ? | ? | . | . | -
CS(=O)(=O)N1CCN(c2ccccc2NC(=O)c2cccs2)CC1 | 10µM | - | - | - | -
C=COCCNC(=S)Nc1ccccc1 | - | . | ? | . | -
O=C(CN(Cc1ccccc1)S(=O)(=O)c1ccccc1)N1CCOCC1 | - | - | - | -101.4 | -
c1ccc2c3c([nH]c2c1)[C@@H]1[C@H]2CC[C@H]([C@H]4CCCN[C@H]42)N1CC3 | - | ? | - | . | -
O=C(O)COc1ccc(Br)cc1/C=N/O | - | - | - | - | -
COc1cccc(-c2cn3nc4c(nc3n2)CCCC4)c1 | ? | - | - | - | 10µM
